According to PubChem BioAssay (NCATS):
Inconclusive results are not listed. Active and inactive are the calls of the source. Unless noted, calls come from the whole dose curve.

Columns and labels:
[1] = qHTS for Inhibitors of the Functional Ribonucleoprotein Complex (vRNP) of Lassa (LASV) Arenavirus: LASV Primary Screen - GLuc reporter signal (AID 1347082; calls by dose curve; tested in HEK293 reporter line; note: series mostly up to about 57 µM; nearly all actives have a fitted effect of over 60% in size)
[2] = qHTS for Inhibitors of the Functional Ribonucleoprotein Complex (vRNP) of Lassa (LASV) Arenavirus: Viability assay - alamar blue signal for LASV Primary Screen (AID 1347083; calls by dose curve; tested in HEK293 reporter line; note: series mostly up to about 57 µM; nearly all actives have a fitted effect of over 80% in size)
[3] = qHTS for Inhibitors of the Functional Ribonucleoprotein Complex (vRNP) of Lymphocytic Choriomeningitis Arenaviruses (LCMV): Viability assay - alamar blue signal for LCMV Primary Screen (AID 1347085; calls by dose curve; tested in HEK293 reporter line; note: series mostly up to about 57 µM; nearly all actives have a fitted effect of over 80% in size)
[4] = target: Nucleoprotein (Lymphocytic choriomeningitis virus (strain Armstrong)) (UniProt P09992); test: qHTS for Inhibitors of the Functional Ribonucleoprotein Complex (vRNP) of Lymphocytic Choriomeningitis Arenaviruses (LCMV): LCMV Primary Screen - GLuc reporter signal (AID 1347086); note: nearly all actives have a fitted effect of over 70% in size; note: potency is the fitted concentration of half-maximal effect
Nucleoprotein (Lymphocytic choriomeningitis virus (strain Armstrong)), sequence (P09992 whole entry, looked up): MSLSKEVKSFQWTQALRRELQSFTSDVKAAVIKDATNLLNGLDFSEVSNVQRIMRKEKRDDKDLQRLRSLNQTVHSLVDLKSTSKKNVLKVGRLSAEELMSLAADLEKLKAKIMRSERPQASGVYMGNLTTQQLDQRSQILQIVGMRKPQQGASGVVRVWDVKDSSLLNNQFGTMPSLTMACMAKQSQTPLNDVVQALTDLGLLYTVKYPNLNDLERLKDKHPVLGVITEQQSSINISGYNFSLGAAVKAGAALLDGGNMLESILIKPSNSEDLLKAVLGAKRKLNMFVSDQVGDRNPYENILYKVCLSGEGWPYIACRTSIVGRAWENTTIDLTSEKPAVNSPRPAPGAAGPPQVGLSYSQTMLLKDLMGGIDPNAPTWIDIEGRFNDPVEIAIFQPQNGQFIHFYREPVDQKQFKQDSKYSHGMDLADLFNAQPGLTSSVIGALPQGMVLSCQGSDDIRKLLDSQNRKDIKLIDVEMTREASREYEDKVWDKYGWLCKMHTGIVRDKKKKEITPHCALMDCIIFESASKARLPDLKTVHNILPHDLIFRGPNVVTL

Measured: Potency

CCC1NC(=O)c2cc(S(N)(=O)=O)c(Cl)cc2N1 (stereo not given)
inactive: all assays above

CN(C)CCn1nnnc1SCC1=C(C(=O)O)N2C(=O)[C@@H](NC(=O)Cc3csc(N)n3)[C@H]2SC1
inactive: all assays above

CN1CCN(C2Cc3ccccc3Sc3ccc(Cl)cc32)CC1 (stereo not given)
inactive: all assays above

CCOC(CN1CCN(CC(C)C(=O)c2ccccc2)CC1)c1ccccc1 (stereo not given)
inactive: all assays above

Cc1ncc(CSSCc2cnc(C)c(O)c2CO)c(CO)c1O
inactive: all assays above

COCC(=O)O[C@]1(CCN(C)CCCc2nc3ccccc3[nH]2)CCc2cc(F)ccc2[C@@H]1C(C)C
inactive: all assays above

CCN(CC)CCSC(=O)C(c1ccccc1)c1ccccc1
inactive: all assays above

O=C(/C=C/c1ccccc1)NCCO
inactive: all assays above

CCc1cccc(N(C)C(N)=Nc2cccc3ccccc23)c1
inactive: all assays above

CCOC(=O)c1cccc(N)c1
inactive: all assays above

CC(C)CCCC(C)N (stereo not given)
inactive: all assays above

Cc1ccc(N(CC2=NCCN2)c2cccc(O)c2)cc1
inactive: all assays above

OCC(O)CN1CCN(c2ccccc2)CC1 (stereo not given)
inactive: all assays above

CCCN(CCC)C(=O)C(CCC(=O)O)NC(=O)c1ccccc1 (stereo not given)
inactive: all assays above

CC(C)N=C(N)/N=C(\N)Nc1ccc(Cl)cc1
inactive: all assays above

CN1CCN(C2=Nc3cc(F)ccc3Cc3ccccc32)CC1
inactive: all assays above

COc1ccnc2c1CCCCC2S(=O)c1nc2ccccc2[nH]1 (stereo not given)
inactive: all assays above

CCOc1ccc2nc(S(N)(=O)=O)sc2c1
inactive: all assays above

CN(C)CCCOC1(Cc2ccccc2)CCCCCC1
inactive: all assays above

C[C@@H]1C[C@H]2[C@@H]3CCC4=CC(=O)C=C[C@]4(C)[C@@]3(F)[C@@H](O)C[C@]2(C)[C@@]1(O)C(=O)COC(=O)c1ccncc1
inactive: all assays above

C=C1c2cccc(O)c2C(O)=C2C(=O)[C@]3(O)C(O)=C(C(N)=O)C(=O)[C@@H](N(C)C)[C@@H]3[C@@H](O)[C@H]12
inactive: all assays above

C/C(=N/NC(=O)c1ccncc1)C(=O)O
inactive: all assays above

CC1(C)OC[C@@H](COC(=O)CCc2ccc(OC[C@@H](O)CNCCNC(=O)N3CCOCC3)cc2)O1
inactive: all assays above

CCC(=O)O[C@]1(C(=O)SCF)[C@H](C)C[C@H]2[C@@H]3C[C@H](F)C4=CC(=O)C=C[C@]4(C)[C@@]3(F)[C@@H](O)C[C@@]21C
active: [4] 17.2 µM
inactive: all other assays above

CN(C(=O)CCCOc1ccc2[nH]c(=O)ccc2c1)C1CCCCC1
inactive: all assays above

CCNC(=O)NCc1cccc(Cl)c1
inactive: all assays above

CCCCCOc1ccc(C2SC(=O)NC2=O)cc1OCC (stereo not given)
inactive: all assays above

NC(N)=N/N=C/c1c(Cl)cccc1Cl
inactive: all assays above

Nc1nc2ncc(CNc3ccc(C(=O)N[C@@H](CCC(=O)O)C(=O)O)cc3)nc2c(=O)[nH]1
inactive: all assays above

Cn1cnc2c1c(=O)[nH]c(=O)n2C
inactive: all assays above

CC(C)OC(=O)C(C(=O)OC(C)C)=C1SC=CS1
inactive: all assays above

C[N+]1(C)CCC(=C(c2ccccc2)c2ccccc2)CC1
inactive: all assays above

CC1(c2ccccc2)OC(C(=O)O)=CC1=O (stereo not given)
inactive: all assays above

CC(=O)Nc1ccc(S(=O)(=O)Nc2ccc([N+](=O)[O-])cc2)cc1
inactive: all assays above

CCCN(CCC)C(=O)C(CCC(=O)OCCCN1CCN(CCOC(=O)Cc2c(C)n(C(=O)c3ccc(Cl)cc3)c3ccc(OC)cc23)CC1)NC(=O)c1ccccc1 (stereo not given)
inactive: all assays above
